In assay [1] the target is Peroxisome proliferator-activated receptor delta (Homo sapiens) (UniProt Q03181). Description: qHTS assay to identify small molecule agonists of the peroxisome proliferator-activated receptor delta (PPARd) signaling pathway (AID 743212). A digest of the protocol: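 Quantitative high-throughput agonist screen in a HEK293H beta-lactamase reporter line under UAS control. Compounds in DMSO, at 37 C. Fluorescence read after 2 h with FRET substrate at room temperature.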

Assay [2] can be described thus: qHTS assay to identify small molecule antagonists of the peroxisome proliferator-activated receptor delta (PPARd) signaling pathway - cell viability counter screen (AID 743213; active = well fitted curve in the direction sought with a large enough effect in the repeat runs; an effect the other way counts as inactive or inconclusive; also: nearly all actives have a fitted effect of over 50% in size; also: potency is read from the fitted curve at half-maximal effect). A digest of the protocol: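 PPARd-bla HEK293H cells were treated with compounds plus agonist L165041 (300 nM final) for 17 h at 37 C. Viability was then read in the same wells by CellTiter-Glo luminescence after 30 min at room temperature.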
(In general: qHTS replaces the single test concentration by a dilution series.)

Assay [3] has as its target Peroxisome proliferator-activated receptor delta (Homo sapiens) (UniProt Q03181). The experiment in a line: qHTS assay to identify small molecule antagonists of the peroxisome proliferator-activated receptor delta (PPARd) signaling pathway (AID 743215; active = well fitted inhibition curve with a large enough effect in the signal ratio in the repeat runs, not every such curve was filed as active; the % refers to the signal ratio;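 also: cells stimulated with agonist L165041 at 300 nM final during compound exposure; series mostly up to about 62 µM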). A digest of the protocol:
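Inhibition of L165041-driven (300 nM final) PPARd signaling is scored in HEK293H UAS-bla cells. Exposure lasts 17 h at 37 C; beta-lactamase activity is then read by FRET substrate fluorescence after 2 h at room temperature.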

Assay [4] in a line: qHTS assay to identify small molecule agonists of the farnesoid-X-receptor (FXR) signaling pathway - cell viability counter screen (AID 743218; active = well fitted curve in the direction sought with a large enough effect in the repeat runs; an effect the other way counts as inactive or inconclusive; also: nearly all actives have a fitted effect of over 45% in size; also: potency is read from the fitted curve at half-maximal effect). In a few lines:
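Cytotoxicity counter-screen run in parallel, same wells: FXR-UAS-bla HEK 293T cells dosed 16 h at 37 C, viability read by CellTiter-Glo luminescence after 30 min at room temperature.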

Assay [5] can be described thus: qHTS assay to identify small molecule antagonists of the farnesoid-X-receptor (FXR) signaling pathway - cell viability counter screen (AID 743221; active = well fitted cell-killing curve with a large enough effect in the repeat runs, not every such curve was filed as active; also: nearly all actives have a fitted effect of over 50% in size). In a few lines:
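FXR-UAS-bla HEK 293T cells were treated with test compounds plus chenodeoxycholic acid (50 uM final) for 16 h at 37 C. Cell viability in the same wells was then read as CellTiter-Glo luminescence after 30 min at room temperature.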

The target of assay [6] is Vitamin D3 receptor (Homo sapiens) (UniProt P11473). The experiment in a line: qHTS assay to identify small molecule agonists of the vitamin D receptor (VDR) signaling pathway (AID 743222). In a few lines: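 Quantitative HTS agonist-mode screen: compounds in DMSO were pin-transferred onto VDR-bla cells and incubated 16 h at 37C, 5% CO2. Reporter activity was detected with LiveBLAzer B/G FRET substrate after 2 h at room temperature.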

Assay [7] has the same target. Description: qHTS assay to identify small molecule antagonists of the vitamin D receptor (VDR) signaling pathway (AID 743223; active = well fitted inhibition curve with a large enough effect in the signal ratio in the repeat runs, not every such curve was filed as active; the % refers to the signal ratio). A digest of the protocol: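 VDR-bla cells were plated, incubated 4 h at 37C, then given compound and 1alpha,25-dihydroxyvitamin D3 (3 nM final). After 16 h at 37C, LiveBLAzer B/G FRET substrate was added for 2 h at room temperature and fluorescence read.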

Assay [8] is described as follows: qHTS assay to identify small molecule agonists of the vitamin D receptor (VDR) signaling pathway - cell viability counter screen (AID 743224; active = well fitted curve in the direction sought with a large enough effect in the repeat runs; an effect the other way counts as inactive or inconclusive; also: series mostly up to about 63 µM; nearly all actives have a fitted effect of over 50% in size). In a few lines:
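Viability is measured in the same wells as the VDR-bla reporter assay: after 16 h compound treatment and 2 h substrate loading, CellTiter-Glo is added and luminescence read 30 min later.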

Assay [9] can be described thus: qHTS assay to identify small molecule antagonists of the vitamin D receptor (VDR) signaling pathway - cell viability counter screen (AID 743225; active = well fitted curve in the direction sought with a large enough effect in the repeat runs; an effect the other way counts as inactive or inconclusive; also: nearly all actives have a fitted effect of over 50% in size; also: potency is read from the fitted curve at half-maximal effect). In a few lines:
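VDR-bla HEK 293T cells, 4 h pre-incubation at 37C, then compound plus 1-alpha,25-dihydroxyvitamin D3 (3 nM final) for 16 h. After the beta-lactamase FRET read, CellTiter-Glo was added to the same wells; luminescence after 30 min at room temperature.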

Assay [10] is described as follows: qHTS assay to identify small molecule agonists of the NFkB signaling pathway (AID 1159509; active = well fitted curve in the direction sought with a large enough effect in the signal ratio in the repeat runs, not every such curve was filed as active; the % refers to the signal ratio; also: series mostly up to about 61 µM). In a few lines: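 After overnight attachment, reporter cells received test compounds, DMSO or positive controls and were incubated 5 hr at 37 C. FRET substrate was then added for 1.5 hr at room temperature before dual-emission fluorescence reading.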
A short description of assay [11]: qHTS assay to identify small molecule agonists of the NFkB signaling pathway - cell viability counter screen (AID 1159515). Also: series mostly up to about 61 µM; nearly all actives have a fitted effect of over 55% in size. In a few lines: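 Multiplexed viability readout: after the 5 hr compound exposure and 1.5 hr FRET substrate step, CellTiter-Glo reagent went into the same NFkB-bla ME-180 wells; ATP luminescence was measured after 30 min at room temperature.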

Assay [12] is described as follows: qHTS assay to identify small molecule agonists of the endoplasmic reticulum stress response signaling pathway (AID 1159516; active = well fitted activation curve with a large enough effect in the signal ratio in the repeat runs, not every such curve was filed as active; the % refers to the signal ratio). In a few lines: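 Tox21 10K library screened in quantitative HTS format on ESRE-bla HeLa cells, a beta-lactamase reporter under ER stress response element control; 5 hr treatment, FRET read.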
Assay [13] in a line: qHTS assay to identify small molecule agonists of the endoplasmic reticulum stress response signaling pathway - cell viability counter screen (AID 1159517). In a few lines:
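Counter-screen wells were identical to the reporter wells. Cells were plated at 1,500 per well and dosed for 5 hr, then read for luminescence 30 min after CellTiter-Glo addition.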

Assay [14] can be described thus: qHTS assay to identify small molecule antagonists of the retinoid-related orphan receptor gamma (ROR-gamma) signaling pathway - cell viability counter screen (AID 1159520; active = well fitted curve in the direction sought with a large enough effect in the repeat runs; an effect the other way counts as inactive or inconclusive; also: nearly all actives have a fitted effect of over 50% in size). In a few lines: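 Tet-on ROR gamma CHO cells were given compounds for 2 hr, then doxycycline hyclate at 1 uM final, and incubated 16 hr at 37 C. Viability was measured as ATP content by CellTiter-Glo luminescence.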

Assay [15] can be described thus: qHTS assay to identify small molecule agonists of the AP-1 signaling pathway - cell viability counter screen (AID 1159525). Also: nearly all actives have a fitted effect of over 55% in size. In a few lines:
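AP-1-bla ME-180 cells in Opti-MEM with 0.5% dialyzed FBS, compound exposure 5 h at 37 C in 15-point titration. Viability read in the same wells as ATP content by CellTiter-Glo luminescence, normalised to tetra-n-octylammonium bromide and DMSO controls.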

Assay [16] can be described thus: qHTS assay to identify small molecule agonists of the AP-1 signaling pathway (AID 1159526).
The target in assay [17] is Bile acid receptor (Homo sapiens) (UniProt Q96RI1). Description: qHTS assay to identify small molecule antagonists of the farnesoid-X-receptor (FXR) signaling pathway (AID 743217; active = well fitted inhibition curve with a large enough effect in the signal ratio in the repeat runs, not every such curve was filed as active; the % refers to the signal ratio). In a few lines: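 Antagonist mode against 50 uM (final) chenodeoxycholic acid stimulation in FXR-bla HEK 293T cells, 16 h at 37 °C. Inhibition detected as reduced beta-lactamase activity via LiveBLAzer B/G FRET fluorescence after 2 h at room temperature.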

Assay [18] shares this target. The experiment in a line: qHTS assay to identify small molecule agonists of the farnesoid-X-receptor (FXR) signaling pathway (AID 743220; active = well fitted activation curve with a large enough effect in the signal ratio in the repeat runs, not every such curve was filed as active; the % refers to the signal ratio). In a few lines: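 Beta-lactamase reporter under UAS control in GeneBLAzer FXR HEK 293T cells (5000/well) measured with LiveBLAzer FRET substrate after 2 h at room temperature. Compound exposure lasted 16 h at 37C.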
A short description of assay [19]: qHTS assay to identify small molecule agonists of the peroxisome proliferator-activated receptor delta (PPARd) signaling pathway - cell viability counter screen (AID 743211; active = well fitted curve in the direction sought with a large enough effect in the repeat runs; an effect the other way counts as inactive or inconclusive; also: nearly all actives have a fitted effect of over 55% in size). In a few lines:
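PPARd-bla HEK293H cells (UAS-beta-lactamase reporter) were treated with compounds for 17 h at 37 C. Viability was then read in the same wells by CellTiter-Glo luminescence after 30 min at room temperature.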

This is an account of results in PubChem BioAssay (Tox21).

Records with an inconclusive call do not appear. Activity calls are given as the source filed them. Unless noted, calls follow the shape of the full dose curve.

Chain of Vitamin D3 receptor (Homo sapiens) (P11473 whole entry, looked up): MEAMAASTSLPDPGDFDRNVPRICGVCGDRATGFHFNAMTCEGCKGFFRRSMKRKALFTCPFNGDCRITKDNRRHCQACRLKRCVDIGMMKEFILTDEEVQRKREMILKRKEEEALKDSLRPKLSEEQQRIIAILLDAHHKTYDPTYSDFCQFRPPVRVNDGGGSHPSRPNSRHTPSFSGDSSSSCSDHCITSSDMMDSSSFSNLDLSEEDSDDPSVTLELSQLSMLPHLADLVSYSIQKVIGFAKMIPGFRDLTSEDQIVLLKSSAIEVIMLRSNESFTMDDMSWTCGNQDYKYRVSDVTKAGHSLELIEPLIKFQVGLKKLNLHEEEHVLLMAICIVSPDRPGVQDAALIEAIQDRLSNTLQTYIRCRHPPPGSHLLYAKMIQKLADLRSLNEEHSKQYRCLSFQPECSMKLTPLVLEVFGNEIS
Chain of Bile acid receptor (Homo sapiens) (Q96RI1 whole entry, looked up): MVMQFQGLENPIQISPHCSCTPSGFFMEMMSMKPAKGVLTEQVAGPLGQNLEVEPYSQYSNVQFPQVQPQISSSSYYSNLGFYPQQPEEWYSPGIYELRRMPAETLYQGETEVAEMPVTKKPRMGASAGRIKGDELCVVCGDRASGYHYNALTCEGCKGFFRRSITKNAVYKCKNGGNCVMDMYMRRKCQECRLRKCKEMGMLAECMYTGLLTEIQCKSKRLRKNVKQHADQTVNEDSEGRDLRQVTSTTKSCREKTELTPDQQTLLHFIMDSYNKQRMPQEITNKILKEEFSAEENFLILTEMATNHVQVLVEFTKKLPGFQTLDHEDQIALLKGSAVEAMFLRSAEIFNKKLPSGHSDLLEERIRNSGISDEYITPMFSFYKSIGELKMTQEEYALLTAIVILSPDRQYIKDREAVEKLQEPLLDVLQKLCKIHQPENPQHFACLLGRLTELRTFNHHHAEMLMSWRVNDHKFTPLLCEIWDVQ
Chain of Peroxisome proliferator-activated receptor delta (Homo sapiens) (Q03181 whole entry, looked up): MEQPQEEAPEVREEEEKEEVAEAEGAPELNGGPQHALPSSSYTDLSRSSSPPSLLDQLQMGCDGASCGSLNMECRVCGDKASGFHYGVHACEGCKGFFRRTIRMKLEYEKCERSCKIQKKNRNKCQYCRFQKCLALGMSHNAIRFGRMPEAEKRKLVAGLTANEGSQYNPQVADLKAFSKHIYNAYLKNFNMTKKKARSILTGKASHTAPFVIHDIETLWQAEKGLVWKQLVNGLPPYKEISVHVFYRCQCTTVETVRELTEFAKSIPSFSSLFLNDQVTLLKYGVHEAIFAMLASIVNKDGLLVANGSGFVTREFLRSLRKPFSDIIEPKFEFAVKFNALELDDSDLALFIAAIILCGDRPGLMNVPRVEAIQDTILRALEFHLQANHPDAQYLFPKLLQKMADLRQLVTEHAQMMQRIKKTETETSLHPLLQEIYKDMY

Consider `Cc1ccnc2ccccc12`, for which the Potency entry in assay [1], in assay [2], in [3], in [4], in assay [5] and in assay [8] was “inactive” throughout. In addition, the Potency result in [9] and in assay [14] was “inactive” each time. The molecule was classed as inactive in assay [6], in assay [7], in assay [10], in assay [11], in assay [12] and in assay [13]. Besides, the result in assay [15] and in [16] was inactive.

`CC(C)=CC=O`: the Potency entry in assay [1], in assay [2], in [3], in assay [4], in assay [5] and in assay [8] was “inactive” throughout. The Potency entry in [9] and in assay [14] was “inactive” each time. The result in [6], in assay [7], in [10], in [11], in assay [12] and in assay [13] was inactive. For the same molecule, the outcome in assay [15] and in assay [16] was inactive.

In the case of `CN(C(=O)C(Cl)Cl)c1ccc(OC(=O)c2ccco2)cc1`, the Potency entry in [1], in assay [2], in assay [17], in assay [4], in assay [18] and in assay [5] was “inactive” each time. The Potency result in [8], in [9] and in assay [14] was “inactive” each time. Further, the call in [6], in assay [10], in [11], in [12], in assay [13] and in [15] was inactive. In assay [16], the outcome was inactive.

With `COc1cc2c(cc1OC)-c1cc(=Nc3c(C)cc(C)cc3C)n(C)c(=O)n1CC2`, the Potency result in assay [4], in assay [5], in [9] and in assay [14] was “inactive” throughout. Moreover, the result in [7], in assay [10], in [11], in assay [12], in [13] and in assay [15] was inactive. In [16], the outcome was inactive.

Turning to `CC(C)CCCCCOC(=O)CCCCC(=O)OCCCCCC(C)C`, the Potency entry in assay [1], in assay [2], in assay [4], in [5], in assay [8] and in [9] was “inactive” throughout. Besides, the Potency result in assay [14] was “inactive”. Besides, the outcome in assay [6], in assay [7], in [10], in [11], in assay [12] and in assay [13] was inactive. Besides, the molecule was classed as inactive in [15] and in assay [16].

Regarding `C[N+](C)(C)CCOC(N)=O`, the Potency entry in [19], in assay [1], in assay [2], in assay [3], in [17] and in assay [4] was “inactive” in each case. Besides, the Potency entry in assay [18], in assay [5], in [8], in [9] and in [14] was “inactive” each time. Besides, the outcome in assay [6], in [7], in assay [10], in [11], in [12] and in assay [13] was inactive. Moreover, the molecule was classed as inactive in [15].

For the molecule `CN1CCN(CCCN2c3ccccc3Sc3ccc(S(=O)(=O)N(C)C)cc32)CC1`, the Potency in [2] is 26.6 µM (active); in [4], 29.8 µM (active); in assay [9], 23.9 µM (active). Besides, the call in assay [10], in assay [11], in [12], in [13], in [15] and in assay [16] was inactive. For the same molecule, the Potency entry in assay [14] was “inactive”.

For `COC(=O)[C@@H]1CC2=CC(=O)CC[C@]2(C)[C@@]23O[C@@H]2C[C@@]2(C)[C@@H](CC[C@@]24CCC(=O)O4)[C@H]13`, the Potency result in [1], in assay [2], in [3], in assay [4], in [5] and in assay [9] was “inactive” in each case. Also, the Potency result in assay [14] was “inactive”. Further, the outcome in assay [6], in [7], in assay [10], in assay [11], in [12] and in assay [13] was inactive. Also, the molecule was classed as inactive in assay [15] and in assay [16].
